Hit rate of the full screen: of about 130,000 compounds, about 2,500 (1.9%) were called active. For the sample, actives were picked, then their nearest neighbours and some compounds at random. Unmarked numbers belong to inactive results.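 The calls were made as follows: active = signal ratio slope over the read window, or its plate-corrected B-score, at least 3 SD from the plate mean, either direction; inactive = the rest.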
Each molecule was assayed against ATP-sensitive inward rectifier potassium channel 1 (Homo sapiens) (UniProt P48048) (assay: ROMK potassium channel modulators, primary screen, cell-based, thallium flux, MLSMR library (AID 1918;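 also: B-score of the F/F0 ratio slope over 7 to 12 s after thallium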)). Details: Tet-inducible ROMK, thallium flux fluorescence; at 10 µM; actives lie on both sides.
ATP-sensitive inward rectifier potassium channel 1 (Homo sapiens), sequence (P48048 whole entry, looked up): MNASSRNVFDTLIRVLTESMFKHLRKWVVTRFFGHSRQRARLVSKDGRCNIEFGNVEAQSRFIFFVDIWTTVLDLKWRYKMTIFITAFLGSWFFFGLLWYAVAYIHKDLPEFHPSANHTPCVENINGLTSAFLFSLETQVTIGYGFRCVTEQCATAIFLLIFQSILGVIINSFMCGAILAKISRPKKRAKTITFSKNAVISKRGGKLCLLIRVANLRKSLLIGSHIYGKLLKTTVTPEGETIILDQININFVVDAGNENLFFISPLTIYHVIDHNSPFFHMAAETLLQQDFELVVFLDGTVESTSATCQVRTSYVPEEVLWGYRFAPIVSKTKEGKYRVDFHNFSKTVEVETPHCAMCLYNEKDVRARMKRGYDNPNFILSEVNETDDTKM

Structure (SMILES)	B-score
COc1ccccc1C(c1nnnn1CC1CCCO1)N1CCN(c2ccccc2)CC1 (stereo unspecified)	-0.18
O=[N+]([O-])c1ccc(N=Cc2c(O)ccc3ccccc23)cc1	-4.23 (active)
Cc1ccc(CNC(=O)C2CCCN(S(C)(=O)=O)C2)cc1 (stereo unspecified)	0.0583
Cc1ccc(C(=O)N2CCCC(c3ccccc3)=N2)cc1	-0.95
COc1cccc(NC(=O)CC2C(=O)NCCN2C(=S)Nc2ccc(F)cc2)c1 (stereo unspecified)	-0.0401
COC(=O)c1c(C)oc(C)c1S(=O)(=O)NCc1ccc(Cl)cc1	-0.884
Cc1ccc(S(=O)(=O)NCC(=O)N2CCN(c3ccccn3)CC2)cc1	0.248
CN(C)c1nc(-c2cccnc2)nc(-c2ccc(Cl)cc2)c1C#N	-1.03
COc1ccc(NC(=O)COc2ccc(C(=O)OCC(=O)N(C)C3CCS(=O)(=O)C3)cc2OC)cc1 (stereo unspecified)	0.348
COc1ccc(C(=O)NC2CCN(C(=S)NCCc3ccccc3)CC2)cc1	-0.464
CN(C)S(=O)(=O)c1cccc(NC(=O)COC(=O)/C=C/c2cccs2)c1	0.12
O=C(Cc1ccccc1Cl)N1CCN(c2ccccn2)CC1	-4.7 (active)
COc1ccc(C(=O)N2CC3(C)CC2CC(C)(C)C3)cc1OC (stereo unspecified)	0.464
Cc1cccn2c(=O)c3cc(C#N)c(=O)n(CCCN4CCOCC4)c3nc12	0.896
Cc1cccc2cc(CN(C(=O)c3cccs3)c3ccccc3)c(=O)[nH]c12	0.321
CC(=O)Nc1ccc(NC(=O)CSc2nnc(COc3ccccc3C)n2CC2CCCO2)cc1 (stereo unspecified)	-0.134
CN(C)S(=O)(=O)c1ccc(NC(=O)N2CCOCC2)cc1	-0.469
CSc1cc(C)[nH]c(=O)n1	0.14
CCc1ccc(C(=O)OCC(=O)Nc2cccc(S(=O)(=O)NC3=NCCCCC3)c2)cc1	-1.41
COc1ccc(CC2(CO)CCN(Cc3cnn(C)c3)CC2)cc1	0.221
Nc1nnn(CC(=O)N/N=C/c2ccc(O)cc2)n1	0.102

Structure (SMILES)	B-score
CCS(=O)(=O)c1ccc(C(=O)NC)c(Cl)c1Cl	0.613
Cc1ccccc1CCN(CC(=O)NC1CCCCC1)C(=O)c1csnn1	-3.14 (active)
O=c1cnnc(Nc2ccccc2F)[nH]1	0.476
COc1ccc(C(CC(=O)O)NC(=O)Cc2ccccc2)cc1 (stereo unspecified)	-0.208
CSc1nc2nc3c(c(=O)n2[nH]1)CCC3	1.45 (active)
Cc1sc2c(c1C)c(=O)n(-c1ccccc1)c(=O)n2CC(=O)NCC1CCCO1 (stereo unspecified)	0.885
O=C(N/C(=C\c1ccc(F)cc1)C(=O)N1CCCCCC1)c1ccccc1	0.658
Cc1ccc(SCCC(=O)NCc2ccccn2)cc1	-0.142
CN(C)c1ccc(C=C2C(=O)OC3(CCCC3)OC2=O)cc1	-4.03 (active)
COc1ccc(C2=CC(c3cccc(OC)c3)n3nnnc3N2)cc1 (stereo unspecified)	-4.22 (active)
Cc1cc(NC(=O)OC(C)C)ccc1-c1ccc(NC(=O)OC(C)C)cc1C	0.938
CC(C)(C)n1nnnc1C(c1ccc2ncccc2c1)N1CCSCC1 (stereo unspecified)	-0.18
COc1ccc(S(=O)(=O)NCC2CCCN(C(=O)c3occc3C)C2)cc1 (stereo unspecified)	-0.286
COc1ccc2[nH]c(=O)c(CN(Cc3nnnn3CCc3ccccc3)CC3CCCO3)cc2c1 (stereo unspecified)	-1.17
Cc1cc(=O)[nH]c2nnnn12	-0.253
CCOC(=O)C1=C(CSc2nccn2C)NC(=O)NC1c1ccc(OC)cc1 (stereo unspecified)	0.553
Cc1ccc(-n2c(O)c(C=Nc3ccc(S(=O)(=O)Nc4ncccn4)cc3)c3ccccc3c2=O)cc1C	0.113
CCOc1cccc(-n2nnnc2-c2ccc(OC)cc2)c1	2.1
Cc1cccc2cc(CN(Cc3nnnn3Cc3ccccc3)C3CCCC3)c(=O)[nH]c12	-4.07 (active)
COc1cc2sc(C)nc2cc1C	1.46
Oc1ccccc1/C=N/n1c(-c2cccs2)n[nH]c1=S	0.503

Structure (SMILES)	B-score
Nc1ccccc1SC(C[N+](=O)[O-])c1ccccc1 (stereo unspecified)	-8.64 (active)
COc1cccc(CC(=O)N2CCCC(CCC(=O)N3CCN(c4ccccn4)CC3)C2)c1 (stereo unspecified)	0.339
O=C(Nn1c(-c2ccccc2)nc2ccccc2c1=O)c1ccc([N+](=O)[O-])cc1	1.18
O=C(COC(=O)c1cnccn1)Nc1cccc2ccccc12	0.345
CCC1CCCCN1S(=O)(=O)Cc1ccccc1Cl (stereo unspecified)	-1.11
CCCN(CC(=O)Nc1ccc(C(N)=O)cc1)CC(=O)Nc1ccccc1C	2.09
COc1ccccc1N1CCN(C(=O)c2ccc(Cl)c(S(=O)(=O)N3CCCC3)c2)CC1	-0.388
CN(Cc1ccccc1)Cc1ccccc1F	0.0291
Cn1c(CC(=O)Nc2ccccc2)nnc1SCC(=O)c1ccccc1	0.607
CC(C)OC(=O)C(C#N)c1nc2ccccc2nc1N1CCN(Cc2ccc3c(c2)OCO3)CC1 (stereo unspecified)	-0.0869
COc1ccc(-c2[nH]ncc2CN(C)Cc2cc(C)[nH]n2)c(F)c1	0.139
Cc1cc(C)n(CC(=O)Nc2ccc([N+](=O)[O-])cc2)n1	0.748
Cc1ccc(CNC(=O)CC2Sc3ccccc3NC2=O)cc1 (stereo unspecified)	1.17 (active)
CC1=NN(Cc2ccccc2)C(=O)/C1=C/c1ccc(N(C)C)cc1	-0.804
CN(c1ccccc1)c1ccc(/C=c2\s/c(=C(/C#N)C(=O)C(C)(C)C)n(Cc3ccco3)c2=O)cc1	-5.56 (active)
c1ccc(-n2nnnc2-c2cccnc2)cc1	0.982
COc1ccccc1-n1ccnc1SCC(=O)NC(C)(C)C	-0.243
Cc1cc(NS(=O)(=O)c2ccc(NC(=O)c3cccc(OC(F)F)c3)cc2)nc(C)n1	0.878
NC1=NC(=O)C(Cc2cccc(Cl)c2)S1 (stereo unspecified)	-2.18

Source: PubChem BioAssay AID1918 (Vanderbilt High Throughput Screening Facility, 2009)
